Assay outcomes from PubChem BioAssay.
Pol eta inh: inhibitors of human DNA polymerase eta; recombinant Pol eta, fluorescent DNA replication assay; Q9Y253; AID 588591; Potency, µM (series often up to 114 µM), inactives show at the top dose activity change, negative = inhibition, hits mostly inhibitors; 390,000 compounds, 1.2% hits; further: on the % scale 0 is the no-effect control and ±100 the full control effect
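Pol eta (10 nM) was preincubated with compounds for 15 min at room temperature, after which fluorescent replication substrate (50 nM final) was added to start the reaction. Fluorescence was read kinetically at 0 and 10 min.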
POLB inh: inhibitors of human DNA polymerase beta | P06746 | Pol beta primer extension/strand displacement, fluorescence kinetic | Potency, µM (titrated, usually from 114 µM), for the others: top-dose activity change, negative = inhibition, usual class: inhibitors | 340,000 compounds, 1.3% hits | AID 485314; further: on the % scale 0 is the no-effect control and ±100 the full control effect
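Kinetic readout of DNA synthesis with strand displacement by Pol beta. Compound and 10 nM enzyme sit 15 min at room temperature; 50 nM substrate starts the reaction, read immediately and at 10 min.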
POLI inh: inhibitors of human DNA polymerase iota | Q9UNA4 | Pol iota fluorescent replication assay, 10 min | Potency, µM (doses to about 115 µM), inactives show top-dose activity, negative = inhibition, most hits filed as inhibitors | 390,000 compounds, 1% hits | AID 588590
Target sequence (Q9UNA4 whole entry, looked up): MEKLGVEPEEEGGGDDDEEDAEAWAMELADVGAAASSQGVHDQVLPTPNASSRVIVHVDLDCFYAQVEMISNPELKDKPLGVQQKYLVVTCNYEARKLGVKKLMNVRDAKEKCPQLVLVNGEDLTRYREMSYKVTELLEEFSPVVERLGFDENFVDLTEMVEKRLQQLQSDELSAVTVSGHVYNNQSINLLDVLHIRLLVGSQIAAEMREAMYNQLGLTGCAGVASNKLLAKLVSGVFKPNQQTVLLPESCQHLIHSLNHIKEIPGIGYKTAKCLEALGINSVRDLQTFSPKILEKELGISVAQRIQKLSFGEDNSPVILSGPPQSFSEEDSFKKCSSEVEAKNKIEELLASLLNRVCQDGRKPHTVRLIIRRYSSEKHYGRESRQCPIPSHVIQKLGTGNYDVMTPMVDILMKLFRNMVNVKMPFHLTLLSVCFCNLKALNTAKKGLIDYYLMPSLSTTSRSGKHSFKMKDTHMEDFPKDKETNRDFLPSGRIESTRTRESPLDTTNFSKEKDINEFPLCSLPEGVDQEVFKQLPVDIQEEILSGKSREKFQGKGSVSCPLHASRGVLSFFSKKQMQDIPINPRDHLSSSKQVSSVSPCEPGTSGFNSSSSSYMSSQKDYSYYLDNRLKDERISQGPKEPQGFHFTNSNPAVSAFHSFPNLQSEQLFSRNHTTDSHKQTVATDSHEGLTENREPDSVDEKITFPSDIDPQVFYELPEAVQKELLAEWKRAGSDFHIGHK
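Pol iota at 10 nM preincubated 15 min with compounds at room temperature; reaction started with fluorescent substrate, 50 nM final. Fluorescence read kinetically at 0 and 10 min; buffer-only wells as negative control.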
WRN inhibitor: WRN helicase (human) inhibition. Q14191. WRN helicase unwinding, fluorescent forked duplex, kinetic. AID 651768. Potency, µM (top dose mostly 114 µM), without a hit: at the highest dose activity change, negative = inhibition, most hits filed as inhibitors. 360,000 compounds, 0.46% hits; further: on the % scale 0 is the no-effect control and ±100 the full control effect; nearly all actives have a fitted effect of over 55% in size
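Enzyme (20 nM final) and test compound sit together 15 min at room temperature before substrate addition. Substrate is a single-forked duplex oligonucleotide (100 nM) labelled with fluorophore and quencher, with 2 mM ATP; helicase unwinding raises red fluorescence, read kinetically.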
Pol kappa inh: blocks human DNA polymerase kappa activity; Q9UBT6; purified Pol kappa, fluorescent DNA synthesis assay, 10 min; Potency, µM (top dose mostly 107 µM), for inactives: at the top dose activity, negative = inhibition, actives largely listed as inhibitors; 400,000 compounds, 0.53% hits; AID 588579; further: on the % scale 0 is the no-effect control and ±100 the full control effect
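Activity was followed as the change in fluorescence between reads at 0 and 10 min after starting the reaction with 50 nM substrate. Beforehand, 10 nM polymerase had been preincubated with compound for 15 min at room temperature.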
FEN1 inhibitor: inhibitors of human flap endonuclease 1. AID 588795. Recombinant FEN1 flap cleavage, fluorescence, 15 min. P39748. 390,000 compounds, 0.35% hits. Potency, µM (titrated, usually from 114 µM), for the others: at the top dose activity change, negative = inhibition, actives largely listed as inhibitors; further: on the % scale 0 is the no-effect control and ±100 the full control effect; nearly all actives have a fitted effect of over 65% in size
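Compounds are tested as a concentration series against 10 nM FEN1; after a 15 min room-temperature preincubation, 50 nM substrate starts cleavage, with plate reads at 0 and 15 min. Normalized responses are fitted by a Hill equation.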
Starred values were filed as active, the others as inactive; ? = inconclusive; . = no result given; [ ] = dose if it differs, or a comment. Hits are enriched below; roughly 2.4% of the tested compounds scored in any of these assays. The call rests on the fitted dose curve; in most records, active means well fitted curve in the direction sought with a large enough effect; inconclusive means small, poorly fitted or top-dose-only effect, or another doubt; inactive means no such curve, though single readings can be large; an effect the other way counts as inactive or inconclusive. Potency means the concentration at half of the fitted maximal effect.

SMILES	Pol eta inh	POLB inh	POLI inh	WRN inhibitor	Pol kappa inh	FEN1 inhibitor
O=C(/C=C/Nc1ccc(S(=O)(=O)Nc2cnc3ccccc3n2)cc1)c1ccccc1	-19.9%	-7.9%	33.2%	-24.7%	-13.2%	4.4%
Cc1ccc(N2NC(=O)/C(=C\c3cc4c(cc3[N+](=O)[O-])OCO4)C2=O)cc1C	?	20µM*	?	?	-17.4%	-15.6%
CCOc1ccc(N2C(=O)CSC2=S)cc1	-8.7%	-3.1%	-20.1%	-1.9%	-2.4%	-4.4%
CCCN(CC(=O)Nc1ccccc1C)C(=O)Cc1c(C)nc2ccccc2c1C	?	.	79.4µM*	4.8%[11.6 µM]	-32.0%	18.0%
CCc1ccc(S(=O)(=O)c2nnn3c2nc(Nc2cccc(C)c2C)c2sccc23)cc1	-11.6%	3.6%	3.7%	.	-4.0%	15.5%
COc1cccc(/C=N/Nc2ncnc3c2[nH]c2ccc(C)cc23)c1OC	?	?	12.6µM*	?	?	-21.3%
c1ccc(Nc2nc3ccccc3o2)cc1	-19.6%	0.2%	-1.7%[58.9 µM]	3.8%	-9.6%	-2.0%
C[C@H](NC(=O)CNC(=O)[C@@H](NC(=O)[C@H](Cc1ccccc1)NC(=O)CNC(=O)CNC(=O)[C@@H](N)Cc1ccccc1)[C@@H](C)O)C(=O)N[C@@H](CCCN=C(N)N)C(=O)N[C@@H](CCCCN)C(=O)N[C@@H](CO)C(=O)N[C@@H](C)C(=O)N[C@@H](CCCN=C(N)N)C(=O)N[C@@H](CCCCN)C(N)=O	.	.	.	.	10.8%[60.1 µM]	.
CC(/C=N/NC(=O)c1ccc(Br)cc1)=C\c1ccccc1	-10.6%	22.4µM*	?	-22.2%	0.5%[60.1 µM]	-27.1%
O=C(c1ccc(COc2ccccc2[N+](=O)[O-])o1)N1CCCCCC1	1.5%	-0.4%	0.8%	-7.6%	-19.5%	-5.8%
COc1ccc(C[C@@H]2c3cc(OC)c(OC)cc3CC[N@+]2(C)CCC(=O)OCCCCCOC(=O)CC[N@@+]2(C)CCc3cc(OC)c(OC)cc3[C@H]2Cc2ccc(OC)c(OC)c2)cc1OC	.	.	.	.	-3.7%[19.4 µM]	.
CC(=O)NCCNc1ncncc1-c1ccc(N(C)C)cc1	.	.	.	.	0.1%[60.1 µM]	.
CC1=NN(c2ccccc2)C(=O)C1C(=O)c1cc([N+](=O)[O-])cc([N+](=O)[O-])c1 (stereo not given)	-4.4%	2.2%	15.8µM*	-16.4%	-4.8%	-7.9%
COC(=O)C1=C(O)/C(=C\c2ccc(CNS(=O)(=O)c3ccccc3)o2)N=C1C	?	-20.1%	?	?	28.2µM*	-6.7%
CCN(CC)C(=O)C1=C(C)NC(=O)NC1c1ccccc1F (stereo not given)	.	-15.6%	.	.	.	.
Oc1cc(CNC2CCCCC2)c(O)cc1CNC1CCCCC1	?	.	?	-12.7%	79.4µM*	-7.5%
O=C(Nc1ccc(C(=O)O)cc1)Nc1ccc([N+](=O)[O-])cc1	-29.5%	12.0%	150.2%	-27.9%	-7.7%	4.2%
O=C(CCN1C(=O)c2ccccc2C1=O)NCc1ccco1	?	0.9%	50.1µM*	-11.6%	-7.1%	-8.0%
CCCCCCSc1nc(O)c(C2OC(=O)c3c2ccc(OC)c3OC)c(=O)n1-c1ccccc1 (stereo not given)	17.8µM*	-20.2%	?	-29.3%[57.1 µM]	-27.4%	-6.0%
CC(=O)c1sc(C(=O)O)c(-c2ccco2)c1-c1ccco1	22.4µM*	20µM*	?	-35.7%	44.7µM*	?
CN(C)c1ccc(/C=C/c2cccc3cc4ccccc4nc23)cc1	.	.	-9.9%	.	-14.6%	79.4µM*
COc1ccc(Br)cc1CNc1ccc2[nH]c(=O)[nH]c2c1	-24.2%	36.5%	9.2%	2.9%	-3.9%	-6.5%
CCOC(=O)C1CCN(c2c(NCCCN(CC)c3ccccc3)c(=O)c2=O)CC1	2.4%	0.2%	-18.0%	-2.9%	-24.4%	-12.3%
Cc1cc(C)cc(NC(=O)c2ccc3c(c2)nnn3C2CCCC2)c1	-21.0%	1.5%	-7.0%	.	-9.4%	-12.6%
Cc1cc(C)c(S(=O)(=O)Nc2cc(SCC(=O)O)c(O)c3ccccc23)cc1C	35.5µM*	-21.4%	20µM*	22.4µM*	-14.4%	-34.6%
COc1ccc(C2/C=C\CN(C(=O)C3CCCCC3)C(C)C(=O)N2Cc2ccc(F)cc2)cc1 (stereo not given)	.	.	-1.1%	.	-6.3%	2.1%
Cc1cc(C)cc(N2CC(c3nnc(NC(=O)c4ccco4)s3)CC2=O)c1 (stereo not given)	1.6%	?	-3.9%	.	-19.7%	-1.3%
CC1CCN(c2nn3c(=O)c(C(=O)NCCc4ccccc4)cnc3s2)CC1	0.4%	3.2%	36.0%	.	3.9%	0.9%
O=C(CSc1ccc(-c2nc3ccccc3[nH]2)cn1)N1CCN(C(=O)c2ccco2)CC1	?	?	15.8µM*	?	50.1µM*	?
C[C@@H]1[C@H](c2ccccc2)OCCS(=O)(=O)N1Cc1ccccc1Br	.	.	2.9%	.	-16.5%	-24.8%
